# Rows were chosen to be rich in hits. Some 4% of all compounds tested hit in one or more screens of this group.
# Mtb UGM inh – Mtb UDP-galactopyranose mutase inhibition. P9WIQ1. purified UGM, fluorescence polarization probe displacement. inhibition, % at 10 µM. 320,000 compounds, 0.06% hits; in the data active = inhibition above about 10%, passing the limit was not always enough; inconclusive = no clear call, values can overlap the other calls
# Mtb FBA inh – Mtb fructose-bisphosphate aldolase inhibition; P9WQA3; purified M. tuberculosis FBA, fluorescence read-out; inhibition, % at 1 µM; 360,000 compounds, 2.3% hits; AID 588726;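 also: 0% = vehicle and 100% = reference inhibitor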
# Target sequence (P9WQA3 whole entry, looked up): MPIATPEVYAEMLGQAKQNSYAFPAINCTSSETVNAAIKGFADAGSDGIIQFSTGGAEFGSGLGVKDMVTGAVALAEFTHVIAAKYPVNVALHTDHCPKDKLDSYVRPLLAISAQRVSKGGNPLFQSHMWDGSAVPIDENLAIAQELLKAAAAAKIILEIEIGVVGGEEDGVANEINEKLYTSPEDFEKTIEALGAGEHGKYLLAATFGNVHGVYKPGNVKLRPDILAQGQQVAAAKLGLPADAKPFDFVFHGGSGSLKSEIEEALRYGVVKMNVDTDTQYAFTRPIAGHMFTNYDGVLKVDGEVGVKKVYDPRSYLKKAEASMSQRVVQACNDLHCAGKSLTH
# Rv3671c protease – inhibits the M. tuberculosis serine protease Rv3671c. P9WHR9. inhibition, % at 5.96 µM. 320,000 compounds, 0.048% hits. AID 2606; in the data active = inhibition above about 38%;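 also: extracellular domain of Rv3671c used as enzyme; 0% = enzyme with DMSO and 100% = no enzyme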
# RecA splice inh – inhibitors of M. tuberculosis RecA intein splicing; 290,000 compounds, 0.75% hits; AID 2221; cell-free RecA intein splicing, fluorescence; P9WHJ3; inhibition, % (test concentration not listed); in the data active = inhibition above about 30%; inconclusive = no clear call, values can overlap the other calls;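 also: 0% = vehicle wells and 100% = reference inhibitor control wells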
# Mtb bLac sens – beta-lactam sensitization of Mtb H37Rv; M. tuberculosis H37Rv growth with meropenem, percent inhibition; AID 434955; inhibition, % at 25 µM; 330,000 compounds, 0.27% hits; call rule not given here;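 also: growth measured after seven days incubation then overnight dye step; 0% = bacteria only wells and 100% = bacteria with antibiotic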
# GDH-TPI counter-1 – GDH-TPI coupled enzyme inhibition counter-screen | GDH-TPI coupled enzyme counterscreen, NADH absorbance | inhibition, % at 4.8 µM | 360,000 compounds, 1.2% hits | AID 588335; in the data active = inhibition above about 30%;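 also: 0% = DMSO wells and 100% = wells lacking the enzyme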
# Mtb FBA confirm – Mtb FBA inhibition, confirmed. shares compounds with Mtb FBA inh. purified M. tuberculosis FBA, fluorescence read-out. inhibition, % at 1 µM. 5,600 compounds, 78% hits;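 also: 0% = vehicle wells and 100% = reference inhibitor wells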
# GDH-TPI counter-2 – inhibits GDH-TPI coupling enzymes, flagging Mtb FBA hits; shares compounds with Mtb FBA inh; GDH-TPI coupled enzyme counterscreen, fluorescence; inhibition, % at 1 µM; 5,600 compounds, 81% hits; in the data active = inhibition above about 10%
# * = called active by the depositor; u = inconclusive; x = not tested or not shown; + = active, no number. Rule as the data show it, unless noted: active = inhibition above about 27%; inactive = the rest.
SMILES,Mtb UGM inh,Mtb FBA inh,Rv3671c protease,RecA splice inh,Mtb bLac sens,GDH-TPI counter-1,Mtb FBA confirm,GDH-TPI counter-2
CCOC(=O)C1=C(C)Nc2ccccc2N=C1NC(=O)c1cc(C)on1,-2,1,-7,x,5,10,x,x
CCN(c1cccc(C)c1)S(=O)(=O)c1cc2c3c(c1)CCC(=O)N3CCC2,2,4,-5,5,-10,1,x,x
COC(=O)c1cnn2c(C)c(Cc3cccc(F)c3)c(C)nc12,x,43*,-2,4,-8,8,7,1
CSc1nnc(-c2ccccc2SC)o1,-1,5,1,7,-3,11,x,x
CCN(Cc1ccncc1)C(=O)C(CO)c1ccccc1 (stereo not given),0,7,-2,2,91,-1,x,x
CCC1(C)Cc2c(sc3[nH]c(=O)[nH]c(=O)c23)CS1 (stereo not given),-1,80*,-22,-40,-5,11,72*,61*
CCCC(=O)Nc1nnc(-c2ccc3c(c2)OCO3)s1,-1,38*,1,0,-4,6,115*,103*
CC(/C=N/NC(=O)c1cccnc1)=C\c1ccccc1,1,0,7,-5,0,18,x,x
O=[N+]([O-])c1ccc(C(O)C[n+]2ccccc2)cc1 (stereo not given),1,-1,-5,-6,-5,2,x,x
CC(=O)c1cccc(NC(=O)C2Cc3c(-c4cccc(C(N)=O)c4)ccnc3O2)c1 (stereo not given),x,2,x,x,x,-6,x,x
Nc1c(C(=O)Nc2nc3ccccc3s2)sc2nc(-c3cccs3)ccc12,1,52*,0,-8,8,35*,123*,114*
Cc1cccc2c1c(N=NC(N)=S)c(O)n2C1OC(CO)C(O)C(O)C1O (stereo not given),2,0,-1,3,2,21,x,x
COc1ccc(C2Nc3ccccc3C(=O)N2Cc2ccccc2)cc1COc1ccccn1 (stereo not given),-5,78*,4,5,1,-8,64*,54*
CCC1CN(C(=O)NCc2cccc(OC)c2)c2ccccc2O1 (stereo not given),-1,68*,x,3,3,3,0,-6
Cc1cc(OCC(=O)NCCN2CCOCC2)cc(C)c1Br,-1,1,2,0,0,1,x,x
O=C(OCC(=O)N1CCOCC1)c1ccccc1O,0,0,0,-1,2,-5,x,x
c1cc(-c2ccc3c(c2)CCO3)n2cnnc2c1,x,15,x,x,x,4,x,x
C=CCn1c(=O)c(C(=O)Nc2ccccc2O)c(O)c2ccccc21,2,29*,6,3,1,18,26,24*
O=C(Cc1ccccc1)N/N=C/c1ccc2c(c1)OCO2,1,2,-5,-4,1,13,x,x
O=c1cc(-c2ccco2)oc2c1ccc1ccccc12,3,49*,-3,-1,43,21,+,+
Cc1ccc(S(=O)(=O)N2CCCCC2)cc1NC(=O)CSc1ncnc2ccccc12,x,0,-6,3,-3,2,x,x
COCCCNC(=S)NCCNc1nc2cc(C)cc(C)c2cc1C#N,-1,21,6,-17,1,2,x,x
Cc1cc(N2CCOCC2)nc2ccc(NC(=O)CCC(=O)N3CCCCC3)cc12,2,37*,-2,-3,54,-1,44*,33*
O=C(c1ccc(C#Cc2ccccc2)o1)N1CCN(c2ccccn2)CC1,0,-1,-8,-1,-3,19,x,x
Cc1ccc(NC(=O)C2=C(C(=O)O)CCCC2)cc1Br,0,2,2,1,86,-7,x,x
SMILES,Mtb UGM inh,Mtb FBA inh,Rv3671c protease,RecA splice inh,Mtb bLac sens,GDH-TPI counter-1,Mtb FBA confirm,GDH-TPI counter-2
Cc1ccc(CN2C(=O)c3ccccc3NC2c2ccccn2)cc1 (stereo not given),4,31*,-4,-2,-2,-5,63*,51*
C[N+]1(CC(=O)OCCCc2ccccc2)CCCCC1,-2,30*,7,5,-5,-3,60*,42*
CCCCCC(=O)Nc1ccc2oc(-c3cccnc3)nc2c1,2,84*,-5,1,-20,4,47*,44*
Cc1cc(OC(C)C(=O)NCC(O)c2ccccc2)c2c(C)cc(=O)oc2c1 (stereo not given),1,71*,0,-1,0,11,111*,98*
CCOC(=O)N1CCC(Nc2nc3ccccc3n3nnnc23)CC1,-1,35*,6,-2,-14,16,47*,40*
C(=C\c1ccccc1)/CN1CCN(C(c2ccccc2)c2nnnn2C2CCCCC2)CC1 (stereo not given),x,-1,x,x,x,x,x,x
O=C(NCc1ccc(F)cc1)Nc1ccc(Cl)cc1,1,1,0,-2,0,1,x,x
C=CCOc1ccc2c(OC)c3ccoc3nc2c1OC,-1,87*,-6,11,-2,1,40*,28*
C[C@]12c3[nH]c4cc(-c5ccco5)ccc4c3CCN1C(=O)[C@@H](CC(=O)NCc1ccco1)C[C@@H]2C(=O)N1CCCCC1,x,32*,x,x,x,-1,117*,70*
COc1cccc(NC(=O)C2CCN(c3cnccn3)CC2)c1,0,2,2,-3,-7,0,x,x
COCc1cc(C)n(CC(=O)Nc2cccc(C)c2)c(=O)c1C#N,1,4,-2,1,3,20,x,x
Cc1c(O)ccc2c(CN3CCN(Cc4ccccc4)CC3)cc(=O)oc12,0,36*,2,-3,-6,4,+,+
Cc1c(OCC(=O)NC2CC(C)(C)NC(C)(C)C2)ccc2c1oc(=O)c1ccccc12,0,63*,-6,-1,8,18,50*,59*
CCOC(=O)C1=C(C)NC(SCC(N)=O)=C(C#N)C1c1cccs1 (stereo not given),-1,2,-5,0,-8,0,x,x
CCN(CC)CCCNC(=O)c1cn(C)c(=O)c2c1c1ccccc1n2C,0,30*,-4,-4,5,5,83*,71*
CCOC(=O)c1nn(-c2ccc(OCC)cc2)c2nc(CC(C)C)c(C#N)c(=O)n12,-1,104*,5,-3,-7,-1,-7,-6
COc1ccc(Cn2c(N)c(S(=O)(=O)c3cccs3)c3nc4ccccc4nc32)cc1,0,49*,-1,-4,-3,13,115*,79*
CCN(CC)CCN1C(=O)C(=O)/C(=C(/O)c2ccc(Cl)cc2)C1c1ccncc1 (stereo not given),x,3,x,x,x,11,x,x
COCCn1c(N)c(N(Cc2ccccc2)C(=O)COc2ccccc2F)c(=O)[nH]c1=O,0,2,-9,x,-6,0,x,x
O=C1CS/C(=C/C(=O)c2cccc(Cl)c2)N1,1,2,4,3,53,17,x,x

# Assay outcomes from PubChem.
